Assay outcomes: PubChem BioAssay, National Center for Advancing Translational Sciences (NCATS)
Compounds with a hit are over-represented: about 2.6% of the library has one in this group of screens.
p53 reactivation: restores transcriptional activity of mutant p53 | Potency, µM (highest dose often 92.2 µM), actives largely listed as activators | AID 504706 | H1299 p53-A138V BP100-luciferase reporter, luminescence, 24 h | 0.063% of 320,000 active; active = well fitted activation curve with a large enough effect; inconclusive = small, poorly fitted or top-dose-only effect; inactive = no such curve, though single readings can be large or run the other way; note: nearly all actives have a fitted effect of over 45% in size
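H1299 (p53-null), stable ts p53-A138V + BP100-Luc; 1000 cells/well, Opti-MEM/10% FBS; cpd 4 pt, 1:5; 24 h, 37 deg C, 5% CO2; detection reagent 10 min RT; luminescence.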
KCNH2 WT inh: blocks the wildtype human KCNH2 potassium channel; U2OS, BacMam KCNH2, thallium flux FluxOr; active compounds read low; activity change, % at 1.84 µM; 0.37% of 340,000 active; AID 720551; Q12809;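 active = maximum activity change below -70%; inconclusive = maximum activity change between -70% and -50%; inactive = maximum activity change above -50%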
Target sequence (Q12809 whole entry, looked up): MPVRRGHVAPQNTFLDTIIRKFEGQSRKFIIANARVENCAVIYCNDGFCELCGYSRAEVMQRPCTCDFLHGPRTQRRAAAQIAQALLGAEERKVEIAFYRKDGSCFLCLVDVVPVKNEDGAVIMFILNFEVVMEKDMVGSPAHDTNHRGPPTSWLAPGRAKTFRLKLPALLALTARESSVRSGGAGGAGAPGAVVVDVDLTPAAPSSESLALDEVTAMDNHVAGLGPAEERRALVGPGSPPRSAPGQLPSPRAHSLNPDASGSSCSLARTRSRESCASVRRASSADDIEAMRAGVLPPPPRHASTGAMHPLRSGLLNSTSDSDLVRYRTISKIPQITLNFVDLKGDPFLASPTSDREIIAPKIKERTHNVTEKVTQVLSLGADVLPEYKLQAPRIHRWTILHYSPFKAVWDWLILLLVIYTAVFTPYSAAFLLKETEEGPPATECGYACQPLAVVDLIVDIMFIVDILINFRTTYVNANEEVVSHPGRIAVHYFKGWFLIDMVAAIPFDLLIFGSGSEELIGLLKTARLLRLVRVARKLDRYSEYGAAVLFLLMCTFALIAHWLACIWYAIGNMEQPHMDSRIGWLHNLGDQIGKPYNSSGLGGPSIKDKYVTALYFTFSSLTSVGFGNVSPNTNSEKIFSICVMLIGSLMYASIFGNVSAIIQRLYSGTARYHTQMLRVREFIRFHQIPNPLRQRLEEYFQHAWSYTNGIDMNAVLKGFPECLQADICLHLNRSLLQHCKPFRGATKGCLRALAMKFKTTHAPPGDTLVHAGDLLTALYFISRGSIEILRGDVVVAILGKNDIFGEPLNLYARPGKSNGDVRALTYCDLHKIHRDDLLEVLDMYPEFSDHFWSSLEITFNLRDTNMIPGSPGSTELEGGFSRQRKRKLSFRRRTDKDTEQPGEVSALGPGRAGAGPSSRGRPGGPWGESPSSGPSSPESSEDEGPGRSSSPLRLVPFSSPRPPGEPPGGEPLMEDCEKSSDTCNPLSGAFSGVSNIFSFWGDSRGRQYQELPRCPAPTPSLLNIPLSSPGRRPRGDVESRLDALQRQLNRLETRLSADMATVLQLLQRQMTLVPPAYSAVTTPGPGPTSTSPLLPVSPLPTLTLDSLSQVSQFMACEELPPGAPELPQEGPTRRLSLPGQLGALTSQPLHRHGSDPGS
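U2OS cells transduced with wild-type KCNH2 virus are loaded with FluxOr dye for 45 min, and thallium flux is measured in kinetic reads before and after stimulation buffer. Rate constants are normalized to DMSO controls.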
TRPV1 potentiator: human TRPV1 potentiation. potentiation, % at 8.33 µM. 0.02% of 320,000 active. TRPV1-expressing cells, Fluo-8 calcium influx, capsaicin EC20 potentiation. AID 540277. Q8NER1; in the data active = potentiation above about 80%; inconclusive = between about 30% and that limit
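TRPV1-expressing cells were cultured overnight at 35.5C and loaded with Fluo-8 calcium dye for 40 to 90 min at room temperature. After a 10 s baseline, compound was added and calcium influx was read kinetically for 3 min (ex 480/em 520 nm).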
ClpP mod: qHTS Assay for Activators of ClpP; purified B. subtilis ClpP, FRET peptide cleavage, 20 min; Potency, µM (highest dose often 57.5 µM); 1.9% of 340,000 active; AID 651965, 2013; active = well fitted falling curve with a large enough effect; inconclusive = small, poorly fitted or top-dose-only effect; inactive = no such curve, though single readings can be large or run the other way; note: the source files actives as falling curves though it sought activators and does not explain the sign; nearly all actives have a fitted effect of over 65% in size
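Purified B. subtilis ClpP, 10 microg/mL final in Tris/HCl pH8 with KCl, BSA, glycerol and Tween-20, cleaved an Abz/nitrotyrosine-quenched decapeptide. Fluorescence (ex 320, em 430) was read at 0 and 20 min at room temperature. Delta was normalized to 5.8 microM ADEP and DMSO/no-enzyme controls.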
TRPV1 ag: agonists of human vanilloid receptor 1 (TRPV1); activation, % at 8.33 µM; 0.19% of 320,000 active; Q8NER1; TRPV1-expressing cells, Fluo-8 calcium influx, agonist mode; in the data active = activation above about 80%; inconclusive = between about 30% and that limit
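Cells expressing TRPV1 were dye-loaded with Fluo-8 and read kinetically: 10 s baseline, 3 min after compound (agonist portion), then 2 min after EC20 capsaicin (allosteric enhancer portion). Calcium-bound dye fluorescence at 480/520 nm.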
KCNH2 3.1 block: blocks the human KCNH2 3.1 channel isoform; U2OS KCNH2 3.1, thallium flux FluxOr; active compounds read low; activity change, % (tested at about 1.8 µM); 0.95% of 340,000 active; AID 720553;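 active = maximum activity change below -70%; inconclusive = maximum activity change from -70% to -50%; inactive = maximum activity change above -50%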;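 note: thallium influx rate constant from kinetic fluorescence after stimulation buffer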
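Virally transduced U2OS (3.1 isoform, 4 h infection in dark at RT) → overnight 37 C → FluxOr + Red40 in HBSS/HEPES, 45 min → stimulation buffer, 2 min kinetic read → rate constant vs DMSO controls.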
Hits are given with their value; - = inactive; ? = inconclusive; . = no result given.

SMILES	p53 reactivation	KCNH2 WT inh	TRPV1 potentiator	ClpP mod	TRPV1 ag	KCNH2 3.1 block
COc1cccc(CNC(=S)Nc2cccc(Cl)c2C)c1	-	-	-	-	87	-
O=C(Nc1c(F)cc(F)cc1Br)c1cc(S(=O)(=O)N2CCN(c3ccccn3)CC2)ccc1F	-	-	-	-	-	-
COc1cccc(/C=N/NC(=O)CCc2n[nH]c(=O)[nH]c2=O)c1O	?	-	-	10µM	-	-
Cc1nc(N2CCOCC2)c2c(C)c(C(=O)Nc3ccccc3Cl)sc2n1	-	-	-	.	?	-
CC(=O)N1CCC(N(C(=O)Nc2ccc(C)c(F)c2)C(C)C)CC1	.	.	.	-	.	.
C=CCn1c(SCC(=O)NC2CCCC2)nnc1-c1ccncc1	-	-	-	25µM	-	-
CCc1ccc(/C=N/NC(=O)c2cc(C)on2)s1	?	-	-	2.82µM	?	-
Cc1cc(C)c(C#N)c(OCC2CCCO2)n1 (stereo not drawn)	.	.	.	-	.	.
Cc1ccccc1OCCNC(=O)CNC(=O)c1ccccc1O	-	?	-	28µM	-	.
CCOc1ccc2[nH]c(=O)c(CN(Cc3ccco3)C(=O)c3ccc(Br)cc3)cc2c1	-	-	-	?	-	-
COCCCn1c(C)cc(C(=O)COC(=O)C23CC4CC(CC(O)(C4)C2)C3)c1C	?	-	-	28µM	-	-
Cc1ccccc1Cn1ccc(NC(=O)CCSc2nc(-c3ccco3)cc(C(F)(F)F)n2)n1	-	-	-	28.2µM	-	-
COc1cc2nc(N3CCOCC3)nc(NC3CCN(C)CC3)c2cc1OC	.	.	.	-	.	.
Cc1ccc(CNC(=O)c2sc3nc[nH]c(=O)c3c2C)cc1	.	.	.	-	.	.
Cc1cc(Nc2ccc3c(c2)OCCO3)c2cccc(C)c2n1	-	-	-	31.6µM	-	-
O=C(OCC(=O)C12CC3CC(CC(C3)C1)C2)c1ccc(O)cc1	-	-	.	-	.	-
CCN(CC)CCCN(Cc1cc2cc3c(cc2[nH]c1=O)OCCO3)C(=O)Nc1ccccc1	-	-	-	20µM	-	-
Cc1nc(N2CCN(c3ccccn3)CC2)c2c(C)c(C(=O)Nc3ccc(F)cc3Cl)sc2n1	-	-	-	-	-	-88
O=C(Nc1ccc(Cl)cc1F)c1oc(=O)c2ccccc2c1-c1ccccc1	.	.	.	-	.	.
CCOC(=O)c1cc2c(=O)n3ccccc3nc2n(Cc2ccccc2)c1=N	-	-	-	15.8µM	-	-
CCCCn1c(N)c(N(CCOC)C(=O)CCCc2nc3ccccc3s2)c(=O)[nH]c1=O	-	-	-	35µM	-	-
N/C(=N\N=C/c1ccc(Br)cc1)N/N=C\c1ccc(Br)cc1	-	-	-	-	-	?
CCn1c(/C=C/Nc2ccccc2)[n+](CC)c2cc(Cl)c(Cl)cc21	-	-132	-	-	-	-98
CCOC(=O)CN(C(=O)CSc1nnc(-c2cccc(OC)c2)o1)c1ccc(F)cc1	-	-	-	-	-	-
Cc1ccc(S(=O)(=O)c2nnn3c2nc(NC2CCN(Cc4ccccc4)CC2)c2ccccc23)cc1C	-	-	-	-	-	-81
SMILES	p53 reactivation	KCNH2 WT inh	TRPV1 potentiator	ClpP mod	TRPV1 ag	KCNH2 3.1 block
C=CCn1c(SCC(=O)N2CCc3ccccc3C2)nc2sc(CC)cc2c1=O	-	-	-	20µM	?	-
COc1ccc(CCNC(=O)c2cccc(-n3cnc4cccnc43)c2C)cc1OC	.	.	.	-	.	.
O=C(Nc1ccccc1)N1CCc2c([nH]c3ccccc23)C1C(F)(F)F (stereo not drawn)	-	-	-	.	-	-
CCc1ccc(NC(=O)c2cc3nc(-c4ccc(C)cc4)cc(C(F)(F)F)n3n2)cc1	.	.	.	-	.	.
CCOC(=O)c1cc2c(=O)n3ccccc3nc2n(CCCOC)c1=NC(=O)c1cccnc1	-	.	-	.	-	.
CCOC(=O)c1sc(Nc2nc3c(OC)cccc3s2)cc1C	?	-	-	25µM	-	-
C[C@@H]1[C@H](c2ccccc2)OCCS(=O)(=O)N1Cc1cccc(Cl)c1	.	.	.	-	.	.
CCOc1ncccc1C(=O)Nc1cc(S(=O)(=O)N2CCCCC2)ccc1Cl	-	-	-	32µM	-	-
COc1ccccc1NC(=O)C(C)OC(=O)c1cc2ccccc2[nH]1 (stereo not drawn)	-	-	-	-	-	-
COc1ccc(NC(C)=[N+](C)CCNS(=O)(=O)c2ccc(Cl)cc2)cc1Cl	-	-	-	-	-	-
Cc1ccc(C)c(OCC(=O)Nc2ccc(S(=O)(=O)Nc3onc(C)c3C)cc2)c1C	.	.	.	-	.	.
Cc1ccc(CNc2ccc3c(c2)ncn3C)cc1	-	-	-	25µM	-	-
Cc1c(C(=O)Nc2ccccc2F)sc2ncnc(N(C)C3CCCCC3)c12	.	.	.	-	.	.
CCOc1cc(S(=O)(=O)N2CCC(Cc3ccccc3)CC2)c(OCC)cc1-n1cnnn1	-	-	-	14µM	-	-
Cc1ccc(C(=O)N/C(=C\c2cn(C)c3ccccc23)C(=O)NCCCn2ccnc2)cc1	-	-	-	.	-	-
COc1ccccc1C(CCN(Cc1cccs1)C(C)=O)c1ccco1 (stereo not drawn)	-	-	-	-	-	-73.6
CCC(C)c1ccc(NC(=O)NCCN2CCCCC2)cc1 (stereo not drawn)	-	-	-	.	-	-94
OC(CN1CCOCC1)c1ccccc1 (stereo not drawn)	.	.	.	-	.	.
O=C1CCCC2=C1C(c1cccs1)n1nc(SCc3ccccc3F)nc1N2 (stereo not drawn)	-	-	-	?	-	-
CCOC(=O)C1CCN(C(=O)Nc2ccc3nc(C)c(C)nc3c2)CC1	-	-	-	12.6µM	-	-
CCOC(=O)C1(Cc2ccc(Cl)cc2)CCN(CCCn2cccn2)CC1	-	-	-	.	-	-119
c1ccc(CCCNc2ncccn2)cc1	-	-	-	?	-	-97
CCOC(=O)c1cnn(-c2nc(-c3ccccc3F)cs2)c1C(F)(F)F	-	-	-	35.5µM	-	-
CCOC(=O)C1CCCN(C(=O)Nc2ccccc2)C1 (stereo not drawn)	-	-	-	-	-	-73.0
O=C(c1ccc2c(c1)OCO2)C1CCCN(Cc2cc(F)ccc2-n2cccn2)C1 (stereo not drawn)	-	-	-	.	-	-72
Cc1cc(O)c(C(=O)c2cnc3c(c2)COc2ccccc2-3)cc1Cl	.	.	.	-	.	.
O=C(c1ccc2c(c1)N(Cc1ccccc1F)C(=O)c1ccccc1S2=O)N1CCOCC1 (stereo not drawn)	.	.	.	-	.	.
CCOc1ncccc1C(=O)Nc1ccc(Cl)c(S(=O)(=O)N2CCCC2)c1	-	-	-	-	-	-
COCCN(C/C=C/c1ccccc1)C/C=C/c1ccccc1	-	-	-	-	-	-78.6
